Screening results deposited in PubChem by National Center for Advancing Translational Sciences (NCATS).
Vaccinia Venus: qHTS for Stage-Specific Inhibitors of Vaccinia Orthopoxvirus: Venus Reporter Primary qHTS; Vaccinia virus Venus reporter expression, fluorescence; Potency, µM (doses to about 36.5 µM), for inactives: at the top dose activity change, negative = inhibition, usual class: inhibitors; 330,000 tested, 0.46% active; AID 720580, 2013; calls by dose curve; tested in A549 cells; note: nearly all actives have a fitted effect of over 30% in size
AMA1-RON2 inh: qHTS for Inhibitors of AMA1-RON; Towards Development of Antimalarial Drug Lead: Primary Screen. Plasmodium falciparum AMA1 (3D7) - RON2 peptide interaction. AlphaScreen AMA1-biotinylated RON2 peptide binding. Potency, µM (highest dose often 58.2 µM), for inactives: top-dose activity change, negative = inhibition, hits mostly inhibitors. 360,000 tested, 0.2% active. AID 720542, 2013;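 note: 0% = vehicle wells and -100% = peptide control; nearly all actives have a fitted effect of over 45% in size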
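AMA1 (3D7) with his tag at 25 nM final met compounds first, then biotinylated RON2 peptide at 25 nM; detection used donor plus acceptor beads, 10 µg/mL apiece, read by AlphaScreen after 30 min at room temperature.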
Pf growth 48h: Primary qHTS for delayed death inhibitors of the malarial parasite plastid, 48 hour incubation; P. falciparum luciferase growth in erythrocytes, 48 h; Potency, µM (highest dose often 28.7 µM), inactives show at the highest dose activity change, negative = inhibition, usual class: inhibitors; 310,000 tested, 5.9% active; AID 504832, 2011
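Read-out is firefly luciferase luminescence from an integrated reporter in P. falciparum, so falling signal marks reduced parasite growth. Infected erythrocytes were at 2% hematocrit and 0.1% parasitemia (final) in Albumax-supplemented RPMI 1640.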
Pf growth 96h: Primary qHTS for delayed death inhibitors of the malarial parasite plastid, 96 hour incubation; P. falciparum luciferase reporter growth, 96 h; Potency, µM (series often up to 28.7 µM), for the others: at the top dose activity change, negative = inhibition, hits mostly inhibitors; 320,000 tested, 6.9% active
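Luminescence readout: decreased luciferase signal marks inhibited growth of reporter-expressing P. falciparum in infected red cells (2% hematocrit, 0.05% parasitemia final), exposed to compound two generations (96 h, 37 C, 5% CO2).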
Vaccinia mCherry: qHTS for Stage-Specific Inhibitors of Vaccinia Orthopoxvirus: mCherry Reporter Primary qHTS; Vaccinia virus mCherry reporter infection, fluorescence; Potency, µM (titrated, usually from 36.5 µM), for inactives: at the top dose activity change, negative = inhibition, hits mostly inhibitors; AID 720579, 2013; 310,000 tested, 0.63% active; calls by dose curve; tested in A549 cells; note: nearly all actives have a fitted effect of over 35% in size
An asterisk follows results filed as active; i = inactive; ? = inconclusive; · = no result shown; [ ] = another dose, or the depositor's remark. Only some compounds are listed: those with a hit (about 8.7% of all), similar ones and a draw of the others. Unless noted, calls come from the whole dose curve; as a rule, active = well fitted curve in the direction sought with a large enough effect; inconclusive = small, poorly fitted or top-dose-only effect, or another doubt; inactive = no such curve, though single readings can be large; an effect the other way counts as inactive or inconclusive. Unless noted, % is set by controls: 0 for no effect and ±100 for the full control effect; potency is the fitted concentration of half-maximal effect.

SMILES	Vaccinia Venus	AMA1-RON2 inh	Pf growth 48h	Pf growth 96h	Vaccinia mCherry
Cc1ccc(C)c(NC(=O)N2CCN3CCCCC3C2)c1 (stereo not given)	-7.3%	·	·	·	-12.8%
CCc1ccc(S(=O)(=O)c2nnn3c2nc(N2CCOCC2)c2sccc23)cc1	-20.2%	·	·	·	-10.4%
COc1cc(CN2CCCC(N3CCN(c4ccc(F)cc4)CC3)C2)ccc1F (stereo not given)	·	-14.9%	2.08µM*	0.657µM*	·
CCCNC(=O)NC(=O)CN1C(=O)NC(C)(c2ccc(C)cc2)C1=O (stereo not given)	·	1.6%	-18.0%	13.1µM*	·
CN(C)c1nc(SCc2ccccc2Cl)nc2c1CCCC2	-11.4%	13.6%	?	?	-20.6%
COC(=O)C1=C(c2ccc(OCc3ccccc3)cc2)C[C@@H]2CC[C@H]1N2C(=O)NCCCCc1ccccc1	?	-6.2%	·	·	-27.9%
CC(=O)c1ccc(OCc2cc(C(=O)N(C)Cc3ccon3)no2)cc1	-14.9%	3.9%	12.5%	6.7%	i
CCCN(C(=O)c1cc2c(s1)-c1c(C)cccc1OC2)c1ccc(OCC)cc1	-12.4%	·	·	·	-10.4%
Oc1ccc(N2CCN(c3ncnc4sc(-c5ccccc5)cc34)CC2)cc1	-1.1%	?	?	14.7µM*	-10.2%
CCOc1ccc2ncc(S(=O)(=O)c3ccccc3)c(N3CCN(c4ccccc4)CC3)c2c1	-0.8%	-14.1%	·	·	i
Cc1cccc(NC(=O)Cn2cc(C(=O)C3CCCCC3)c3ccccc32)c1C	-18.4%[7.34 µM]	·	·	·	-22.0%[7.34 µM]
CCCCCCOC1(c2ccccc2)OC(=O)c2ccccc21 (stereo not given)	-4.0%	36.2%	10.4µM*	8.28µM*	-8.1%
Cc1ccc(S(=O)(=O)N2CCCC2c2cccnc2)cc1 (stereo not given)	-8.7%	6.2%	?	2.5%	-14.1%
OC(Cc1ccccc1)(c1ccccc1)C1CN2CCC1CC2 (stereo not given)	-14.4%	0.0%	·	?	-7.8%
COC(=O)CCC(=O)OC1(C)C(=O)C=C2C=C(C3CC3)N(CC(C)C)C=C2C1=O (stereo not given)	·	·	2.94µM*	1.85µM*	·
CC(=O)Nc1ccc(C)cc1-c1nc2ccccc2n(CC(=O)Nc2cc(Cl)ccc2C)c1=O	-7.9%	·	·	·	-8.6%
O=C(CN1C(=O)C2CC=C(Cl)CC2C1=O)Nc1ccc(C(=O)O)cc1 (stereo not given)	·	4.0%	19.6%	13.1µM*	·
COc1ccc(C(=O)Nc2cc(C)on2)cc1[N+](=O)[O-]	-4.7%	5.5%	-6.0%	19.2%	-5.6%
CCCCc1nc2ccccc2c(=O)n1-c1ccccc1O	-3.1%	-3.9%	?	?	·
Cc1ccccc1N(Cc1cc(=O)[nH]c2ccccc12)C(=O)C(C)C	-9.6%	0.0%	14.7µM*	?	-14.0%
CCOC(=O)c1ccc(NC(=O)C2(c3ccc(OC)cc3)CCCC2)cc1	-19.9%	10.5%	5.86µM*	?	·
CC(=O)N1CCc2c(sc3c2c(=O)n(-c2ccccc2)c(=O)n3CC(=O)Nc2ccccc2C)C1	-7.3%	·	·	·	-11.9%
C[N+]1(C)[C@@H]2CC[C@H]1CC(OC(=O)C(c1ccccc1)c1ccccc1)C2 (stereo not given in full)	·	-0.8%	2.33µM*	3.29µM*	·
Cc1cn(S(=O)(=O)c2ccc(F)c(Cl)c2)cn1	-1.8%	·	·	·	-10.8%
CCN1CCN(c2nc3c(c(=O)[nH]c(=O)n3C)n2Cc2cccc(C)c2)CC1	-11.0%	7.3%	·	·	i
SMILES	Vaccinia Venus	AMA1-RON2 inh	Pf growth 48h	Pf growth 96h	Vaccinia mCherry
CN1CCN(CCCNC(=O)c2ccc3c(c2)N(Cc2ccc(F)cc2)CCS3)CC1	·	-11.2%	?	10.4µM*	·
CCC(CC)C(=O)Nc1nnc2n1CCS2	-1.4%	·	·	·	-0.9%
Cc1nc(CSc2nnc(Nc3cccc(C)c3C)s2)cs1	-9.3%	-0.2%	?	7.38µM*	i
COc1ccc(Cc2c(C)nn(-c3nc(C)c(C(=O)Nc4ccc(C)cc4C)s3)c2C)cc1	-14.7%	·	·	·	-0.9%
C=CCSc1nnc(-c2nnc(SCC=C)n2-c2ccccc2)n1-c1ccccc1	-0.2%	30.3%	?	6.57µM*	-12.4%
N=c1c2c(n(Cc3ccc(Cl)cc3Cl)c3c1CCC3)CCCC2	?	36.3%	0.185µM*	·	·
CC(=O)N1CCN(C(=O)C(Cc2ccccc2)NC(=O)c2ccccc2)CC1 (stereo not given)	·	-4.7%	-23.1%	-27.3%	·
CC(=O)Nc1ccc2c(c1)CC1(C(=O)N(C)C(=O)N(C)C1=O)C1CCCN21 (stereo not given)	-19.9%	102.5%	·	19.6%	i
CN1CCSc2ccc(C(=O)Nc3cc(F)ccc3F)cc21	-7.9%[7.34 µM]	7.9%	192.6%	334.5%	i[7.34 µM]
Cc1ccc(C(=O)Nc2cc(Cl)ccc2Oc2ccccc2)cc1[N+](=O)[O-]	2.6%	-1.7%	13.1µM*	?	-3.8%
COc1cc2nc(NCCC(C)C)n3nc(-c4ccccc4)nc3c2cc1OC	-6.3%	·	·	·	-19.6%
Cc1cc(NC(=O)CCl)on1	0.4%	1.5%	10.4µM*	?	-20.6%
CN(C)CC1CCCCC1C1(O)c2ccccc2CSc2sccc21 (stereo not given)	?	-22.0%	9.28µM*	?	-24.2%
CN(Cc1cn(Cc2ccccc2)nc1-c1ccc2c(c1)OCO2)Cc1nccn1C	-14.1%	-19.1%	?	14.7µM*	-4.4%
C/C=C/Cn1c(N(C)Cc2ccccc2)nc2c1c(=O)[nH]c(=O)n2C	-24.1%	-9.8%	?	8.28µM*	i
O=C(CCCN1CC=C(n2c(=O)[nH]c3ccccc32)CC1)c1ccc(F)cc1	-14.5%	-10.6%	8.28µM*	3.29µM*	-21.8%
CC1=NC(=O)C(N=Nc2ccccc2C(=O)O)N1c1ccccc1 (stereo not given)	-0.5%	48.4%	-29.8%	4.65µM*	-7.0%
O=C(CSc1c2c(nc3ccc(Cl)cc13)CCCC2)N1CCN(c2cccc(Cl)c2)CC1	-22.2%	·	·	·	-18.4%
CCN(c1ccccc1C)S(=O)(=O)c1nnc(NC(=O)c2ccccc2C)s1	-11.2%	·	·	·	-13.4%
Cc1nn(C)cc1CNCc1ccc(OCC(O)CN(C)Cc2ccccc2)cc1 (stereo not given)	2.5%	-4.8%	?	-9.1%	-8.1%
CC(C)c1cc(NC(=O)CCl)on1	-22.3%	21.8%	3.29µM*	?	-9.9%
CC(C)C1C(=O)Nc2ccc(S(=O)(=O)NCCc3ccc(Cl)cc3)cc21 (stereo not given)	-14.3%	·	·	·	-17.3%
O=C(c1cccc(Cl)c1)N1CCCC(C(=O)N2CCCCCC2)C1 (stereo not given)	·	-11.3%	?	12.6%	·
COc1ccc(C(=O)NC(=S)Nc2cc(C)ccn2)cc1[N+](=O)[O-]	-13.4%	63.5%	30.5%	4.65µM*	i
